# Data taken from PubChem BioAssay.
# Where “and” joins values, the source holds several entries; their conditions need not be identical. Equal entries are not always repeated. Records with an inconclusive call do not appear. Where a structure was tested more than once in an assay, its records may differ in their call. Calls of active or inactive are those of the source.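 The calls were made as follows, unless noted: active = normalized viability below 100% at a tested concentration; inactive = the rest.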
# Assays:
# [1] = viability loss in pontine glioma line – cell-based, SU-DIPG-IV, MIPE4.0, CellTiter-Glo, qHTS, dose response (AID 1347063; cut-off not given, nearly all actives have AC50 up to about 30 µM;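 also: compound exposure lasted 48 hours before the viability readout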); settings: CellTiter-Glo ATP luminescence
# [2] = viability loss in pontine glioma line – cell-based, SU-DIPG-XIII, MIPE5.0, CellTiter-Glo, qHTS, dose response (AID 1347064; cut-off not given, nearly all actives have AC50 up to about 23 µM;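 as to AC50: cells exposed to compound for 48 hours before the viability read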); settings: CellTiter-Glo ATP luminescence
# [3] = viability loss in pontine glioma line – cell-based, SU-DIPG-XXV, MIPE5.0, CellTiter-Glo, qHTS, dose response (AID 1347065; cut-off not given, nearly all actives have AC50 up to about 26 µM;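 also: cells exposed to compound for 48 hours before ATP readout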); settings: CellTiter-Glo ATP luminescence
# [4] = JHH-DIPG-1 glioma cell viability, MIPE5.0 library, CellTiter-Glo luminescence, qHTS (AID 1347067; cut-off not given, nearly all actives have AC50 up to about 26 µM;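 also: cells exposed to compound for 48 hours before readout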); settings: JHH-DIPG-1 glioma viability, CellTiter-Glo ATP luminescence
# [5] = growth inhibition of DIPG cells – cell-based, MIPE5.0 library, qHTS (AID 1347068; cut-off not given, nearly all actives have IC50 up to about 30 µM;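 also: cells exposed to compound for 48 hours before viability readout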); settings: SU-DIPG-XXV viability
# [6] = viability loss with induced miR-34 in A549 – imaging, A549 dox-inducible miR-34, nuclei and caspase counts, primary screen (AID 1347080;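 active = compounds whose cell count with miR-34 switched on is under 0.7 times the count with it off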); settings: A549 miR-34 inducible, Hoechst nuclei count, 48 h
# [7] = MELAS cybrid and Rieske KO viability enhancers – cell-based, MELAS cybrids, Rieske KO mouse fibroblasts, CellTiter-Glo, primary screen (AID 1508586;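 active = mean z-score across replicates of 1.96 or higher in either the MELAS or the Rieske mutant cell line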;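 also: z relative to plate mean and SD of compound and empty wells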); settings: low glucose
# [8] = drug combination growth inhibition, ovarian cancer – cell-based, oncology-focused library, rucaparib conditional, profiling panel (AID 1508598); settings: patient-derived ovarian cancer cells, CellTiter-Glo viability, 144 h, stronger effect = lower value
# [9] = liver-stage malaria parasite load reduction – cell-based, known kinase inhibitor set, luminescence, hepatoma host viability (AID 624392; call rule not given here;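 also: infected cells incubated roughly two days before readout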); settings: Plasmodium liver stage in hepatoma cells, luciferase luminescence, concentration not given here; liver cell % of control: measured here: host liver cell viability; parasite % of control: stronger effect = lower value
# [10] = compounds altering HSF1 focus formation in cells – imaging, Selleck Cancer Library (AID 1347162; in the data active = plate-normalised HSF1 focus index below about 0.46); settings: human cells, HSF1 nuclear foci imaging, at 10 µM; SSMD: measured here: HSF1 foci SSMD mean; cell count: measured here: cell number; plate-normalised HSF1 focus index: stronger effect = lower value
# [11] = stronger effect = lower value, cell number ratio, induced over uninduced
# [12] = measured here: relative caspase fold change +Dox/-Dox
# [13] = measured here: total cells with miR-34 induction, stronger effect = lower value
# [14] = measured here: total cells without miR-34 induction
# [15] = MELAS cybrid survival, CellTiter-Glo 48 h, stronger effect = higher value
# [16] = Rieske KO mouse fibroblast survival, CellTiter-Glo 72 h
# [17] = at 0.000305 µM, OCI-C5x cells, with rucaparib 10 µM, 100% = cells with rucaparib alone
# [18] = at 0.000305 µM, OCI-C5x cells, without rucaparib
# [19] = at 0.000305 µM, OCI-P5x cells, with rucaparib 20 µM, 100% = cells with rucaparib alone
# [20] = at 0.000305 µM, OCI-P5x cells, without rucaparib
# [21] = at 0.00122 µM, OCI-C5x cells, with rucaparib 10 µM, 100% = cells with rucaparib alone
# [22] = at 0.00122 µM, OCI-C5x cells, without rucaparib
# [23] = at 0.00122 µM, OCI-P5x cells, with rucaparib 20 µM, 100% = cells with rucaparib alone
# [24] = at 0.00122 µM, OCI-P5x cells, without rucaparib
# [25] = at 0.00488 µM, OCI-C5x cells, with rucaparib 10 µM, 100% = cells with rucaparib alone
# [26] = at 0.00488 µM, OCI-C5x cells, without rucaparib
# [27] = at 0.00488 µM, OCI-P5x cells, with rucaparib 20 µM, 100% = cells with rucaparib alone
# [28] = at 0.00488 µM, OCI-P5x cells, without rucaparib
# [29] = at 0.0195 µM, OCI-C5x cells, with rucaparib 10 µM, 100% = cells with rucaparib alone
# [30] = at 0.0195 µM, OCI-C5x cells, without rucaparib
# [31] = at 0.0195 µM, OCI-P5x cells, with rucaparib 20 µM, 100% = cells with rucaparib alone
structure (smiles),measurement,setting,value
O=c1cc(CN2CCOCC2)occ1OCCCCCSc1ccnc2cc(C(F)(F)F)ccc12,outcome,[1],inactive
same,AC50,[2],18.6 µM (active)
same,AC50,[3],23.5 µM (active)
same,AC50,[4],18.6 µM (active)
same,IC50,[5],20.9 µM (active)
same,fold change,[6]; [11],0.876 (inactive)
same,fold change,[6]; [12],0.509
same,cell count,[6]; [13],6290
same,cell count,[6]; [14],7180
same,z-score,[7]; [15],-0.449 (inactive)
same,z-score,[7]; [16],0.747
Cn1cc(-c2cnn3c(N)c(Br)c([C@@H]4CCCNC4)nc23)cn1,AC50,[1],2.09 µM (active)
same,outcome,[4],inactive
CCc1ccc(N(CC(C)C)S(=O)(=O)c2ccc(OCC3CCOCC3)c(CO)c2)cc1,outcome,[2],inactive
same,AC50,[3],20.9 µM (active)
CNc1nc(-c2ccc3c(N)n[nH]c3c2)cc(N2C[C@@H](C(=O)NC3CCCCC3)CC[C@H]2C)n1,AC50,[1],20.9 µM (active)
same,AC50,[2],18.6 µM (active)
same,AC50,[3],6.61 µM (active)
same,AC50,[4],14.8 µM (active)
same,viability,[8]; [17],103% (inactive)
same,viability,[8]; [18],113% (inactive)
same,viability,[8]; [19],103% (inactive)
same,viability,[8]; [20],106% (inactive)
same,viability,[8]; [21],124% (inactive)
same,viability,[8]; [22],115% (inactive)
same,viability,[8]; [23],97.7% (active)
same,viability,[8]; [24],102% (inactive)
same,viability,[8]; [25],116% (inactive)
same,viability,[8]; [26],111% (inactive)
same,viability,[8]; [27],100% (inactive)
same,viability,[8]; [28],104% (inactive)
same,viability,[8]; [29],119% (inactive)
same,viability,[8]; [30],115% (inactive)
same,viability,[8]; [31],92.7% (active)
same,viability,"[8]; at 0.0195 µM, OCI-P5x cells, without rucaparib",96.7% (active)
same,viability,"[8]; at 0.0781 µM, OCI-C5x cells, with rucaparib 10 µM, 100% = cells with rucaparib alone",117% (inactive)
same,viability,"[8]; at 0.0781 µM, OCI-C5x cells, without rucaparib",120% (inactive)
same,viability,"[8]; at 0.0781 µM, OCI-P5x cells, with rucaparib 20 µM, 100% = cells with rucaparib alone",102% (inactive)
same,viability,"[8]; at 0.0781 µM, OCI-P5x cells, without rucaparib",98.2% (active)
same,viability,"[8]; at 0.313 µM, OCI-C5x cells, with rucaparib 10 µM, 100% = cells with rucaparib alone",107% (inactive)
same,viability,"[8]; at 0.313 µM, OCI-C5x cells, without rucaparib",113% (inactive)
same,viability,"[8]; at 0.313 µM, OCI-P5x cells, with rucaparib 20 µM, 100% = cells with rucaparib alone",91% (active)
same,viability,"[8]; at 0.313 µM, OCI-P5x cells, without rucaparib",91.1% (active)
same,viability,"[8]; at 1.25 µM, OCI-C5x cells, with rucaparib 10 µM, 100% = cells with rucaparib alone",112% (inactive)
same,viability,"[8]; at 1.25 µM, OCI-C5x cells, without rucaparib",122% (inactive)
same,viability,"[8]; at 1.25 µM, OCI-P5x cells, with rucaparib 20 µM, 100% = cells with rucaparib alone",90% (active)
same,viability,"[8]; at 1.25 µM, OCI-P5x cells, without rucaparib",93.4% (active)
same,viability,"[8]; at 5 µM, OCI-C5x cells, with rucaparib 10 µM, 100% = cells with rucaparib alone",67.5% (active)
same,viability,"[8]; at 5 µM, OCI-C5x cells, without rucaparib",155% (inactive)
same,viability,"[8]; at 5 µM, OCI-P5x cells, with rucaparib 20 µM, 100% = cells with rucaparib alone",22.3% (active)
same,viability,"[8]; at 5 µM, OCI-P5x cells, without rucaparib",84.2% (active)
O=C(O)c1ccc(CCCc2ccc(OCCc3ccc(F)cc3)cc2)o1,outcome,[2],inactive
Cc1nc(N)sc1-c1ccnc(Nc2ccc(N3CCOCC3)cc2)n1,liver cell % of control,[9],72.4% and 73.5% and 98.2%
same,parasite % of control,[9],0.414% (inactive) and 0.47% (inactive) and 0.326% (active)
same,AC50,[1],20.9 µM (active)
same,AC50,[2],5.9 µM (active)
same,AC50,[3],2.63 µM (active)
same,AC50,[4],14.8 µM (active)
same,fold change,[6]; [11],0.855 (inactive)
same,fold change,[6]; [12],1.29
same,cell count,[6]; [13],1260
same,cell count,[6]; [14],1470
same,SSMD,[10],3.31
same,cell count,[10],7110
same,plate-normalised HSF1 focus index,[10],1.12 (inactive)
same,z-score,[7]; [15],1.86 (inactive)
same,z-score,[7]; [16],-0.218
same,viability,[8]; [17],109% (inactive)
same,viability,[8]; [18],111% (inactive)
same,viability,[8]; [19],125% (inactive)
same,viability,[8]; [20],120% (inactive)
same,viability,[8]; [21],110% (inactive)
same,viability,[8]; [22],112% (inactive)
same,viability,[8]; [23],115% (inactive)
same,viability,[8]; [24],120% (inactive)
same,viability,[8]; [25],104% (inactive)
same,viability,[8]; [26],112% (inactive)
same,viability,[8]; [27],117% (inactive)
same,viability,[8]; [28],124% (inactive)
same,viability,[8]; [29],104% (inactive)
same,viability,[8]; [30],95.4% (active)
same,viability,[8]; [31],116% (inactive)
